Percent Effect data for eleven compounds are collected here from ChEMBL document CHEMBL3988442, “University of Dundee, Small-Polar-MMV Screening Library” (2021).

The structures appear in SMILES notation. For some of these results: Potency and affinity values are given separately.

Parameters in all cases: scale not given: direction of the effect not stated beside the values
Assay [1] addresses Protein translocase subunit SecA (Escherichia coli (strain K12)) (UniProt P10408). The assay is described as follows: Assay to Identify E. coli SecA ATPase Inhibitors. The following applies: 30 µM. Type of assay: functional.
Assay [2] addresses T1, Ubiquitin-activating enzyme e1, putative (Leishmania donovani (strain BPK282A1)) (UniProt E9BSI1).
T1 sequence (whole entry): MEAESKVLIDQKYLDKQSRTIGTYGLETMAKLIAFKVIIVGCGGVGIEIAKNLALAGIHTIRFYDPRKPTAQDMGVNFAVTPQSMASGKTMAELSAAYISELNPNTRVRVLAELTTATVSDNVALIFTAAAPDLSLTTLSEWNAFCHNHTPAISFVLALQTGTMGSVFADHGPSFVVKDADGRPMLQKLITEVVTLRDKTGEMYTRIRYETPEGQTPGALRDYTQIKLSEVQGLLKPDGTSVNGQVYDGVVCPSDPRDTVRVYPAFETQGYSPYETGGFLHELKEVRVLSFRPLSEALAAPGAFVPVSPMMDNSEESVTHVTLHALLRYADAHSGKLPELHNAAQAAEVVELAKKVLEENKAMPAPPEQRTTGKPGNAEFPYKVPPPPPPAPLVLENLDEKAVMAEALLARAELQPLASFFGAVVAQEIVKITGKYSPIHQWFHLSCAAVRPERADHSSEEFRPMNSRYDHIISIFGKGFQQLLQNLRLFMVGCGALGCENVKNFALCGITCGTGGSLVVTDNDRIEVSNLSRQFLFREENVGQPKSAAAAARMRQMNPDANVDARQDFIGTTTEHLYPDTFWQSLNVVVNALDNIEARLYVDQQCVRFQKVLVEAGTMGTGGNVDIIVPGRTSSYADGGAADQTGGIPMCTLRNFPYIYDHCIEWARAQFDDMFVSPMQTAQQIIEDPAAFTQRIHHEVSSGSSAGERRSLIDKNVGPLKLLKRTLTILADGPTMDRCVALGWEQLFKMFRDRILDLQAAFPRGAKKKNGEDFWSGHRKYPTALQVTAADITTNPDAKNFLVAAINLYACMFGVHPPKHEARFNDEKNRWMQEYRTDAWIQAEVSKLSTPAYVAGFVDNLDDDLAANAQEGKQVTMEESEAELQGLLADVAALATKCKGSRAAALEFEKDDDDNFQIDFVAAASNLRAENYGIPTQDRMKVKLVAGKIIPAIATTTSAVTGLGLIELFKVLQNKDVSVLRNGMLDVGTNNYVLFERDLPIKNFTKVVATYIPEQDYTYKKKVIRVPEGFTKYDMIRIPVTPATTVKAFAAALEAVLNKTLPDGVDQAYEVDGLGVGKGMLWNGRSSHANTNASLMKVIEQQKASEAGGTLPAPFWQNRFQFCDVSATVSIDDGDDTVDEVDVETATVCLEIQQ
The assay is described as follows: Leishmania donovani Ubiquitin Activating Enzyme (LdE1). Type of assay: functional. The following applies: 30 µM.

Assay [3] deals with AMP-activated protein kinase, AMPK (Homo sapiens) (UniProt P54646+O43741+P54619+Q9UGJ0+Q9Y478+Q13131+Q9UGI9). Put plainly: AMP-dependent Kinase enzyme assay. An in vitro enzyme assay that detects ADP turnover that is directly proportional to AMPK activity. This uses naive AMPK that is activated during the assay with MK-8722. It counts as functional. Particulars: 30 µM.
The target in assay [4] is Sialic acid-binding Ig-like lectin 9 (Homo sapiens) (UniProt Q9Y336). Put plainly: Hs-Siglec9 ALPHAscreen SOP 20170721. The following applies: 10 µM.
Another assay relates to Trypanosoma cruzi. The assay is described as follows: Trypanosoma cruzi phosphomannomutase and mannose-1-phosphate guanylyltransferase assay. It counts as functional. Particulars: 10 µM.
For assay [5], the target named is T2, Arginase-2, mitochondrial (Homo sapiens) (UniProt P78540).
T2 sequence (whole entry): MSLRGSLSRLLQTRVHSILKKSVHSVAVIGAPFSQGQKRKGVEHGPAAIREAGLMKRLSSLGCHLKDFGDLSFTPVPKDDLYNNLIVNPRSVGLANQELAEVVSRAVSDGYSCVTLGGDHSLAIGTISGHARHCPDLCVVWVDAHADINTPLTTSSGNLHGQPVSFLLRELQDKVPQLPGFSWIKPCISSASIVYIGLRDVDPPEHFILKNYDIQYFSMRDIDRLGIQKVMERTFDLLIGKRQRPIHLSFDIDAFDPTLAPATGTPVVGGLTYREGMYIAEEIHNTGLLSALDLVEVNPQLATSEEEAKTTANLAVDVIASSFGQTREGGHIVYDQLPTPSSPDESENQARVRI
Put plainly: in vitro enzyme assay to detect the production of urea directly proportional to the activity of Arginase II. Further: in the data most compounds retested in dose-response had high values. Particulars: 33.3 µM. Type of assay: functional.

The target in assay [6] is T3, Proteasome subunit beta (Trypanosoma cruzi) (UniProt O96673).
T3 sequence (whole entry): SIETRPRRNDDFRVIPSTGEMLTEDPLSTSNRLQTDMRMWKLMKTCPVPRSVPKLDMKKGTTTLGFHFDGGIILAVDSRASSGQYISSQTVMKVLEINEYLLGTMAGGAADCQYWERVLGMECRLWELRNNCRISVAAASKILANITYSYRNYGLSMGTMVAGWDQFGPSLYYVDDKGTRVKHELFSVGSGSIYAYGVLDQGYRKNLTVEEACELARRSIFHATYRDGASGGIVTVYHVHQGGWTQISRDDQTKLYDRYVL
The assay is described as follows: Trypanosoma cruzi proteasome chymotrypsin-like activity (TcProtChymo) assay. Further: in the data most compounds retested in dose-response had high values. It counts as functional. Particulars: 9.37 µM.

A further assay is filed under the species Homo sapiens. The assay is described as follows: To identify inhibition of the IFN signalling (Jak-Stat) pathway via expression of an eGFP reporter gene under the control of an IFN-stimulated response element (ISRE) containing MxA promoter. Type of assay: functional. Particulars: 30 µM. (In general: Reporter assays use an easily measured gene product as a stand-in for the process of interest.)

Assay [7] deals with T4, Tyrosyl-tRNA synthetase, putative (Trypanosoma cruzi (strain CL Brener)) (UniProt Q4DSP6).
T4 sequence (whole entry): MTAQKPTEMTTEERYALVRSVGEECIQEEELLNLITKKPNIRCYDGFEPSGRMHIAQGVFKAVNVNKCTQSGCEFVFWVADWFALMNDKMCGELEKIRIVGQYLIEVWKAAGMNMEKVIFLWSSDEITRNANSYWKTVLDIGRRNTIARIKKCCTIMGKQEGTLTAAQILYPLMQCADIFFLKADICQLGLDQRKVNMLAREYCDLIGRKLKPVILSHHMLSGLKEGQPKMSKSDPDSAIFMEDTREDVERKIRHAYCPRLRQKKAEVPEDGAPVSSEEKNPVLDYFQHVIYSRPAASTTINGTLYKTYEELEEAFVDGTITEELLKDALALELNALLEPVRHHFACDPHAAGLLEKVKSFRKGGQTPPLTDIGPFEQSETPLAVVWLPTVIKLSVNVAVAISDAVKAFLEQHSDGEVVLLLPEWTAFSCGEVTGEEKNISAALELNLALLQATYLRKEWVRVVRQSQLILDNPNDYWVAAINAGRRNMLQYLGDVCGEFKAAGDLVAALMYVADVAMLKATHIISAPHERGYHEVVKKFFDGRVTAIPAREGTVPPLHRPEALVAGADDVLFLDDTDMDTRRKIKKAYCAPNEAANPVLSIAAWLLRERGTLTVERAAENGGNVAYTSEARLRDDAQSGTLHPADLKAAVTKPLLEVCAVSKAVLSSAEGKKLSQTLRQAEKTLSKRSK
The assay is described as follows: Trypanosoma cruzi tyrosyl tRNA synthetase (TcYRS) _High Tyrosine SOP. Further: in the data most compounds retested in dose-response had high values. It counts as functional. Particulars: 30 µM.

Assay [8] concerns the target T4, Tyrosyl-tRNA synthetase, putative (Trypanosoma cruzi (strain CL Brener)). The assay is described as follows: Trypanosoma cruzi tyrosyl tRNA synthetase (TcYRS) SOP. It counts as functional. Particulars: 30 µM.
The target of assay [9] is Chromo domain-containing protein 1 (Saccharomyces cerevisiae (strain ATCC 204508 / S288c) (Baker's yeast)) (UniProt P32657). The assay is described as follows: ScCHD-1 Enzyme Inhibition Assay. Further: in the data most compounds retested in dose-response had high values. It counts as functional. The following applies: 30 µM.
Chain of Chromo domain-containing protein 1 (Saccharomyces cerevisiae (strain ATCC 204508 / S288c) (Baker's yeast)) (P32657 whole entry, the tested form may be a part): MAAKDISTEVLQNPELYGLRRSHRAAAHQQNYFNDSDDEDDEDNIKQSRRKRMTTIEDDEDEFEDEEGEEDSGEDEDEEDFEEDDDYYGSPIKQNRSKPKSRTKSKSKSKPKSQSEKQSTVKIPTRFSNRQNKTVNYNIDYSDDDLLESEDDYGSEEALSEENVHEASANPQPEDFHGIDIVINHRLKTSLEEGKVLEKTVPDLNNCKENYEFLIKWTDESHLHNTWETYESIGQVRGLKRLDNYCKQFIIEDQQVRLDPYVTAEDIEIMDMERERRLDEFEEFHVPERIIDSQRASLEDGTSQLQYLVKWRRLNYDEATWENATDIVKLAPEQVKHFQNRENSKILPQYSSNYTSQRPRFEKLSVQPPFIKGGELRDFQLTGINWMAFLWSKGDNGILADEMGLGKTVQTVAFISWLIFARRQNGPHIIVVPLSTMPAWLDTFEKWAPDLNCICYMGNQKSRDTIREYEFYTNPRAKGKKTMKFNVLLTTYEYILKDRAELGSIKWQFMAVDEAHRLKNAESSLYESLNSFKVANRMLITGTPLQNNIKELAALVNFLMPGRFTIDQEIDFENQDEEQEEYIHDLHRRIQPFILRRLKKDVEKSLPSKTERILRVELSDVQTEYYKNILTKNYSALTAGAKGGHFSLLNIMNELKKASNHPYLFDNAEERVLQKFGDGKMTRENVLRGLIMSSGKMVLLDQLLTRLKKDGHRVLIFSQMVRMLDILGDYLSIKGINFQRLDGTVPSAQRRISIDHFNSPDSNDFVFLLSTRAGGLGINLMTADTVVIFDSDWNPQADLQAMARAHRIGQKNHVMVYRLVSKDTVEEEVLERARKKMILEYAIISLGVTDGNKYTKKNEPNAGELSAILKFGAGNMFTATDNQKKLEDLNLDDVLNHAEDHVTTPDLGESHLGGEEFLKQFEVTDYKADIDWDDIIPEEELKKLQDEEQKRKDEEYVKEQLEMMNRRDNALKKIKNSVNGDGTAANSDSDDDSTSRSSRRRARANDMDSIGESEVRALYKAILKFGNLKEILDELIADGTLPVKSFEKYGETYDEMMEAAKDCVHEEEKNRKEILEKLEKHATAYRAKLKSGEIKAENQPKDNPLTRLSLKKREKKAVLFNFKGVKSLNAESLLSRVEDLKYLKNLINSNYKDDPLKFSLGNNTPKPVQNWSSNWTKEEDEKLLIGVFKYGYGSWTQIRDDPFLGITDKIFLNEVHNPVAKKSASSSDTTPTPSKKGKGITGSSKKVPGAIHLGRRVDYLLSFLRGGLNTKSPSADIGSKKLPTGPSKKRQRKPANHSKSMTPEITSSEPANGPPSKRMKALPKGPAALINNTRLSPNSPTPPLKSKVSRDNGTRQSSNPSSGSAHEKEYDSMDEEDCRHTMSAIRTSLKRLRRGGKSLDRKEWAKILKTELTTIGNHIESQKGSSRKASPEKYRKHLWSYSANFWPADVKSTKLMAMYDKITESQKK

Chain of Sialic acid-binding Ig-like lectin 9 (Homo sapiens) (Q9Y336 whole entry): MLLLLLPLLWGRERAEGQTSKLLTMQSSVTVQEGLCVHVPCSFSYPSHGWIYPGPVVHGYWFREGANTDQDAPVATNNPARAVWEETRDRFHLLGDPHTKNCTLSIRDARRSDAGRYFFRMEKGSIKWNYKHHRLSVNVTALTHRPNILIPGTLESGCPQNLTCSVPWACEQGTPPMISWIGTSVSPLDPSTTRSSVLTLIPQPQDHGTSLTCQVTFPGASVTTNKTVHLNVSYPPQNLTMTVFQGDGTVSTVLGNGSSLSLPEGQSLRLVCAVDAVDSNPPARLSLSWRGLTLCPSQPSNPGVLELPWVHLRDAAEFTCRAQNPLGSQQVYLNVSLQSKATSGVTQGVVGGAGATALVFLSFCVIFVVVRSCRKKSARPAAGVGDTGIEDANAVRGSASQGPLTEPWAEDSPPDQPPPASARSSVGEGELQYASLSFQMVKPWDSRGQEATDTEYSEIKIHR
Chain of Protein translocase subunit SecA (Escherichia coli (strain K12)) (P10408 whole entry): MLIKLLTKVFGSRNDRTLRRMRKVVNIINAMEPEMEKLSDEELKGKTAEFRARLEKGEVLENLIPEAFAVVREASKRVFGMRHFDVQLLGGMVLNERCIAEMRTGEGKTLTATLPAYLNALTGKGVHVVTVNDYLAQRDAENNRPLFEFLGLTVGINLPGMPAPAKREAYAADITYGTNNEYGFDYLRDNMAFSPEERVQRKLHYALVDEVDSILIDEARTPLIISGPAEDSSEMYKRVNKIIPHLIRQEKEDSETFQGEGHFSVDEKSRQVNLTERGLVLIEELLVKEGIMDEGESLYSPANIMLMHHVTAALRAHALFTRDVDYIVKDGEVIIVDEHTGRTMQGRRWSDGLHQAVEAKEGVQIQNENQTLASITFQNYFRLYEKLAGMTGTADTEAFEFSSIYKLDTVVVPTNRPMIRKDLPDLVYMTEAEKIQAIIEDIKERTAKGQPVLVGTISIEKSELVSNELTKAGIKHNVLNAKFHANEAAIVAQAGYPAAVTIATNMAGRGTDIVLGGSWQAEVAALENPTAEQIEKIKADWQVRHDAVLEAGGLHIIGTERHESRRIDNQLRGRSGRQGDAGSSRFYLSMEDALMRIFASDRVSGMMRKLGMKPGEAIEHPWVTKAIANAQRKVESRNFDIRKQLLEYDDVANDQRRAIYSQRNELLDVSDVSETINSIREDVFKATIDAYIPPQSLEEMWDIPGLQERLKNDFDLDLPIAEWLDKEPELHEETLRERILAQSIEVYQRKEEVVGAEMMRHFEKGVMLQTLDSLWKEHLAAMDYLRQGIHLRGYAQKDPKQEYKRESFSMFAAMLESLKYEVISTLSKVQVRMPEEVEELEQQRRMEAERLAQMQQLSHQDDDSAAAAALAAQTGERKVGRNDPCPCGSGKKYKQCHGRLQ

Consider `CS(=O)(=O)CC(=O)N1C[C@H]2CCC[C@@]2(COCc2ccccn2)C1`, for which the Percent Effect in [1] is -1.45%; in [2], 2.7%; in [3], -3.2%; in assay [4], 0.525%; with Trypanosoma cruzi it was -0.88%; in assay [5] it was 11.2%. Further, the Percent Effect is 26% in assay [6]; -5.57% in the assay listed under Homo sapiens; 0% in assay [7]; 17.9% in assay [8]; 0.642% in [9].
Turning to `Cc1nc(CN(C)C2CCN(Cc3sc(C)nc3C)C2)no1` (stereo unspecified), the Percent Effect in assay [1] is -3.5%; in assay [2] it was 7.89%; in assay [3], -14.6%; in assay [4], 4.01%; with Trypanosoma cruzi it was 7.38%; in assay [5], 0%. Besides, the Percent Effect in assay [6] was 20.6%; in the assay filed under Homo sapiens, 2.16%; in [7] it was 4.43%; in assay [8], 11.1%; in assay [9], -3.08%.
Consider `O=C(O)c1c[nH]c2cc(NS(=O)(=O)c3cccc(Cl)c3F)ccc12`, for which the Percent Effect in [1] is -4.73%; in assay [2] it was -10.4%; in assay [3] it was -45.8%; in assay [4], 7.97%; in the assay with Trypanosoma cruzi, 0.562%; in assay [5] it was 5.69%. The Percent Effect in assay [6] was 4.22%; in the assay filed under Homo sapiens it was 2.38%; in assay [7], -11.7%; in assay [8], -24.4%; in assay [9] it was 0.552%.
Regarding `CCc1ccc(CNC(=O)NC(C)CN2CCOCC2)s1` (stereo unspecified), the Percent Effect is -1.82% in [1]; 18.4% in assay [2]; -5.99% in assay [3]; -6.5% in assay [4]; 1.46% in the assay on Trypanosoma cruzi; 1.18% in assay [5]. The Percent Effect is 9.49% in [6]; 5.21% in the assay listed under Homo sapiens; -12.8% in [7]; 15.6% in assay [8]; 8.4% in assay [9].
As to `CCC(C)(NCC(=O)N(c1ccccc1)C(C)C)c1nc(C)cs1` (stereo unspecified), the Percent Effect was 1.71% in assay [1]; 8.11% in [2]; -12.9% in assay [3]; 3.16% in assay [4]; 1.27% in the assay with Trypanosoma cruzi; 7.2% in assay [5]. For the same compound, the Percent Effect is 7.3% in [6]; -1.37% in the assay filed under Homo sapiens; 4.3% in assay [7]; 13.6% in assay [8]; -8.52% in assay [9].
As to `CNC(=O)c1cc2c(nc1NC(C)C)CCN(C(=O)NC(C)C)CC2`, the Percent Effect in assay [1] is -2.44%; in assay [2] it was 0%; in assay [3], -4.24%; in [4], -6.22%; in the assay with Trypanosoma cruzi, -2.64%; in [5], -0.744%. The Percent Effect in assay [6] is -2.83%; in the assay listed under Homo sapiens, -8.82%; in assay [7] it was 6.45%; in assay [8] it was 6.17%; in assay [9] it was -0.531%.
For `O=C1NCCN1C1CCN(Cc2nc(-c3ccoc3)no2)CC1`, the Percent Effect in [1] is -1.17%; in assay [2] it was 5.2%; in assay [3] it was 2.43%; in [4], 5.09%; in the assay on Trypanosoma cruzi, 3.56%; in assay [5], -2.85%. Further, the Percent Effect in assay [6] was 4.56%; in the assay listed under Homo sapiens, -2.53%; in assay [7], 0.971%; in assay [8], 12.2%; in assay [9], -2.45%.
For `Cc1cnn(CC(C)NCc2csc(-c3ccsc3)n2)c1` (stereo unspecified), the Percent Effect was -3.78% in assay [1]; -3.8% in assay [2]; -1.07% in assay [3]; 0.382% in assay [4]; 0.923% with Trypanosoma cruzi; -1.94% in assay [5]. Also, the Percent Effect in assay [6] was 28.1%; in the assay filed under Homo sapiens it was 12.5%; in assay [7] it was 6.25%; in [8] it was 12.7%; in assay [9], -20.9%.
For `Cc1noc(C)c1CNC(=O)c1ccc(NC2CC2)nc1`, the Percent Effect in [1] is -5.61%; in assay [2], 5.26%; in assay [3], -12.2%; in assay [4], 12.7%; with Trypanosoma cruzi, 7.94%; in assay [5], -2.52%. Also, the Percent Effect in assay [6] was -0.0846%; in the assay listed under Homo sapiens, 3.38%; in [7], 7.39%; in [8] it was 25.9%; in assay [9] it was -5.7%.
Regarding `CC(C#N)CSc1ccccc1NCC(=O)Nc1ccc(F)cc1` (stereo unspecified), the Percent Effect in assay [1] is -7.84%; in assay [2], -5.48%; in [3] it was 17.1%; in assay [4] it was -9.84%; in the assay with Trypanosoma cruzi, -3.33%; in assay [5], 1.82%. The Percent Effect in assay [6] is 6.39%; in the assay listed under Homo sapiens it was 3.15%; in assay [7] it was -8.6%; in assay [8], -10%; in assay [9], -0.597%.
With `CCn1nc(CC(C)C)cc1C(=O)NCCn1cccc1`, the Percent Effect is -6.33% in [1]; -1.39% in [2]; 1.75% in assay [3]; 1.17% in [4]; -3.01% in the assay with Trypanosoma cruzi; -3.09% in [5]. For the same compound, the Percent Effect in [6] was 11.6%; in the assay listed under Homo sapiens, -24.3%; in assay [7], 0%; in assay [8], -2.56%; in assay [9], 1.57%.
